Mtb bLac sens – beta-lactam sensitization of Mtb H37Rv | M. tuberculosis H37Rv growth with meropenem, percent inhibition | inhibition, % at 25 µM | actives 0.27% (n = 330,000) | AID 434955; call rule not given here;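 also: growth measured after seven days incubation then overnight dye step; 0% = bacteria only wells and 100% = bacteria with antibiotic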
FBA Mtb inh – Mtb fructose-bisphosphate aldolase inhibition. inhibition, % at 1 µM. actives 2.3% (n = 360,000). AID 588726. P9WQA3. purified M. tuberculosis FBA, fluorescence read-out;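 also: 0% = vehicle and 100% = reference inhibitor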
GDH-TPI counter-1 – inhibits GDH-TPI coupling enzymes, artifact for Mtb FBA screen. inhibition, % at 4.8 µM. GDH-TPI coupled enzyme counterscreen, NADH absorbance. actives 1.2% (n = 360,000); in the data active = inhibition above about 30%;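 also: 0% = DMSO wells and 100% = wells lacking the enzyme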
UGM FP inh – blocks M. tuberculosis UGM enzyme | P9WIQ1 | purified UGM, fluorescence polarization probe displacement | inhibition, % at 10 µM | actives 0.06% (n = 320,000); in the data active = inhibition above about 10%, passing the limit was not always enough; inconclusive = no clear call, values can overlap the other calls
Target sequence (P9WIQ1 whole entry, looked up): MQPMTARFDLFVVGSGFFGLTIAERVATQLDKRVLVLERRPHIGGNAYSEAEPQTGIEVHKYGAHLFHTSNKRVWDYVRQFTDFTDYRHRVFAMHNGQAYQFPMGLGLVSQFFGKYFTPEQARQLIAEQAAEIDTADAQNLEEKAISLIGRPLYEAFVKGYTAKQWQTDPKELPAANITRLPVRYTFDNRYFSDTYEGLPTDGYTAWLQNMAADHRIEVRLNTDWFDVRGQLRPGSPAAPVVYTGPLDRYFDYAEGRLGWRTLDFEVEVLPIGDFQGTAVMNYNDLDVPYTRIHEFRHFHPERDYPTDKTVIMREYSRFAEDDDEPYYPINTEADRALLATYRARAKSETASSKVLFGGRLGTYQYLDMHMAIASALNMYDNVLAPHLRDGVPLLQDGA
Rv3671c protease – inhibits the M. tuberculosis serine protease Rv3671c; inhibition, % at 5.96 µM; P9WHR9; actives 0.048% (n = 320,000); in the data active = inhibition above about 38%;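 also: extracellular domain of Rv3671c used as enzyme; 0% = enzyme with DMSO and 100% = no enzyme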
Mtb FBA confirm – Mtb FBA inhibition, confirmed; shares compounds with FBA Mtb inh; purified M. tuberculosis FBA, fluorescence read-out; inhibition, % at 1 µM; actives 78% (n = 5,600);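 also: 0% = vehicle wells and 100% = reference inhibitor wells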
GDH-TPI counter-2 – inhibits GDH-TPI coupling enzymes, flagging Mtb FBA hits. shares compounds with FBA Mtb inh. actives 81% (n = 5,600). inhibition, % at 1 µM. GDH-TPI coupled enzyme counterscreen, fluorescence; in the data active = inhibition above about 10%
* marks the source's active call; other numbers are inactive results; ? = inconclusive; / = no result given; + = active, no number; ! = not confirmed by another sample. This is a sample that favours compounds with a hit; in the whole collection about 3.5% have one here. Rule as the data show it, unless noted: active = inhibition above about 27%; inactive = the rest.

SMILES	Mtb bLac sens	FBA Mtb inh	GDH-TPI counter-1	UGM FP inh	Rv3671c protease	Mtb FBA confirm	GDH-TPI counter-2
COc1ccc(/C=C2\NC(=O)C(C=NCc3ccccc3)=C2O)cc1	1.6	0.7	13.5	-1.1	-6.9	/	/
O=C(NCC(c1ccco1)N1CCCCC1)c1ccc([N+](=O)[O-])s1 (configuration not stated)	-0.1	1.9	27.4	0.1	3.5	/	/
COc1ccc(-c2c(C)oc3c(CN4CCCCC4C)c(O)ccc3c2=O)cc1OC (configuration not stated)	-0.2	41.8*	34.1*	1.3	6.5	-1.5	-6.3
O=C(COC(=O)c1cccc2ccccc12)NCC1CCCO1 (configuration not stated)	1.2	36.4*	3.3	-3.0	4.4	137.2*	119.5*
Cc1cc(Nc2ccc(Cl)cc2)n2ncnc2n1	4.8	4.8	4.6	-1.8	/	/	/
Cc1ccc2[nH]c3c(NCCCN4CCCC4=O)ncnc3c2c1	0.4	38.9*	5.7	0.3	7.8	25.7	27.0*
CCOC(=O)CSC1=Nc2ccccc2C2=NC(CC(=O)NCc3ccccc3)C(=O)N12 (configuration not stated)	3.6	28.9*	7.7	1.6	5.5	102.8*	102.1*
COc1cccc(-c2c(-c3cc(OC)cc(OC)c3)n(C)c3ccc(Br)cc23)c1	4.8	6.8	22.7	0.7	-4.3	/	/
CSc1ccc(/C=C/C(=O)OCC(=O)N2CCCCCC2)cc1	0.3	81.1*	43.0*	5.3	0.8	+	+
CNc1cc(-c2cnn(CC(C)C)c2)ncn1	/	7.7	3.1	/	/	/	/
CCC[n+]1cn(/C(C(=S)Nc2cccc(Cl)c2C)=C(/[O-])c2ccc(OC)c(OC)c2)c2ccccc21	2.3	1.6	9.3	-0.4	-2.3	/	/
CC1CC(C)CN(C(=O)Cn2c(SCC(=O)N3CCc4ccccc4C3)nc3ccccc32)C1 (configuration not stated)	5.7	48.1*	-2.6	0.1	-13.9	68.7*	48.6*
Cc1ccc(SCc2cn3cccnc3n2)cc1	2.1	-0.4	10.2	-1.5	8.4	/	/
O=c1cc(CN2CC=C(c3ccccc3)CC2)c2c(ccc3ccccc32)o1	-1.5	93.7*	13.1	1.5	-8.7	114.2*	100.2*
Cc1cc(OCC(=O)NCc2cccnc2)c2c3c(c(=O)oc2c1)CCCC3	-6.8	105.5*	3.7	1.1	-5.3	54.9*	36.9*
CC(=O)COc1ccc2c3c(c(=O)oc2c1)CCCC3	48.4	69.7*	2.6	-0.5	0.7	33.5*	35.1*
O=CNc1c(Br)cc2c(c1Br)Cc1cc(Br)ccc1-2	/	4.3	6.0	/	/	/	/
Cc1c(C)c2ccc(OCC(=O)NCCN3CCOCC3)c(C)c2oc1=O	-5.7	46.8*	3.0	1.6	2.2	+	+
CCCCn1c(N)c(C(=O)NCc2cccs2)c2nc3ccccc3nc21	12.2	33.1*	7.0	0.8	-53.2	165.8*	141.8*
COCCNC(=O)C1(C)Cc2c(-c3ccc(NC(C)=O)cc3)ccnc2O1 (configuration not stated)	/	11.6	4.4	/	/	/	/
O=C(c1ccco1)N1CCN(Cc2cc(=O)c(OCc3ccc(F)cc3)co2)CC1	-0.2	4.0	-1.8	3.6	-5.4	/	/
Cc1ccc(-n2c(=O)c3sccc3n(Cc3cc(=O)n4cc(Cl)ccc4n3)c2=O)cc1F	-4.5	1.7	15.4	0.2	-3.0	/	/
NC(=O)C1CCCN(C(=O)Nc2cccc3ccccc23)C1 (configuration not stated)	1.7	40.4*	-3.4	3.4	-1.1	60.1*	45.9*
O=[N+]([O-])c1ccc(N/N=C\c2cccnc2)nc1	1.1	-3.5	-5.8	-1.7	-3.6	/	/
CC(=O)c1cc2c(ccc3ccccc32)oc1=O	25.1	49.8*	11.4	0.0	/	73.4*	59.6*
SMILES	Mtb bLac sens	FBA Mtb inh	GDH-TPI counter-1	UGM FP inh	Rv3671c protease	Mtb FBA confirm	GDH-TPI counter-2
COC(=O)NC(C)N1C(=O)C2C3C=CC(C3)C2C1=O (configuration not stated)	-9.7	-0.9	-2.8	-0.3	-0.2	/	/
O=C(CCn1c(=O)oc2ccccc21)Nc1cccc(Br)c1	3.0	-2.1	-0.3	0.9	0.7	/	/
Cc1cccc(/C=C/c2onc(C)c2S(=O)(=O)N2CCC(C(=O)NC(C)(C)C)CC2)c1	?	4.8	-2.0	1.2	4.4	/	/
COc1cccc(CNC(=S)Nc2ccc3c(c2)c(=O)n(C)n3C)c1	/	26.2	14.6	/	/	/	/
COc1ccc(N(CC(=O)NCCSc2ccc(C)cc2)S(=O)(=O)c2ccccc2)c(OC)c1	-4.8	-7.3	-8.4	3.1	-6.2	/	/
Cc1ccc2nc(C)c(C(=O)NN=C3CCCCCC3)n2c1	5.8	3.5	15.1	-0.3	6.1	/	/
O=C(NCc1ccccc1)c1cccc2c1C(=O)c1ccc(/C=C/c3ccccc3)cc1S2(=O)=O	-3.2	0.6	21.9	5.4	-12.9	/	/
Cn1c(=O)c2c(ncn2CCC(=O)N/N=C/c2cccnc2)n(C)c1=O	-20.1	-1.9	-5.4	5.0	-1.1	/	/
CCOC(=O)CN(c1ccccn1)S(=O)(=O)c1ccc(OC)cc1	-9.9	46.3*	13.4	5.7	-2.7	137.6*	100.4*
Cc1[nH]n(S(=O)(=O)Cc2ccccc2)c(=O)c1N=Nc1ccccc1Cl	98.7	40.3*	-4.8	-0.1	6.7	-4.2	-6.2
CCCCN(C)Cc1c(C)[nH]c2ccc(OCC)cc2c1=O	4.7	34.9*	27.4	-0.9	3.0	5.1	-4.6
Cc1cccc(NC(=O)CNC(=O)COC(=O)C2CC2C)c1C (configuration not stated)	-7.6	29.6*	-1.5	1.1	6.7	1.6	-2.1
CC(C)(O)[C@H](O)COc1c2occc2cc2ccc(=O)oc12	-9.2	4.7	8.5	2.8	-3.0	/	/
Cc1ccc(NC2CCCN(C(=O)c3ccc(F)cc3)C2)cc1C (configuration not stated)	11.1	-3.9	-0.4	-1.9	12.8	/	/
COc1ccccc1OCCNC(=O)CCNS(=O)(=O)c1ccc(C)cc1	/	-0.3	-2.1	/	/	/	/
COc1ccccc1-c1nnc(N)s1	10.0	46.1*	3.8	-0.5	5.8	85.8*	75.7*
CC1(C(=O)NCC2CC2)Cc2c(-c3ccc4c(c3)OCO4)ccnc2O1 (configuration not stated)	/	88.5*	11.1	/	/	76.1*	51.1*
COc1cc2c(cc1OC)[C@@H](NC(=O)CCC1CCCCC1)[C@H](O)C2	/	-0.3	5.5	/	/	/	/
O=C(NCCOc1ccc2ccccc2c1)c1cncc(Br)c1	-3.3	0.5	-17.9	1.7	0.6	/	/
COc1cccc(CNC(=O)COC(=O)/C=C/c2ccc(SC)cc2)c1	-2.7	36.5*	13.7	-2.5	-15.4	+	+

High-throughput results deposited in PubChem by several laboratories.
